Laboratory results taken from the supplement of paper PMC10849652.
Of roughly 7,900 targets only a part is listed; those with a hit were picked by preference. About 0.6% of all pairs of compound and target were hits. Unmarked numbers belong to inactive results.

How the values were obtained:
Assay in all cases: log2 fold change, soluble protein after heating vs DMSO (PISA); higher = thermal stabilisation; K562 cells, 10 uM, 30 min; active = over 0.2 and 3.5 SD of the protein, either way, in both replicates (recomputed)
[1] = compound: CC1=C(C=C(C=C1)NC(=O)C2=CC(=CC=C2)C(C)(C)C#N)NC3=CC4=C(C=C3)N=CN(C4=O)C
In short: (§1)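 For each measurement, 10 μM compound was applied for 30 min to K562 cells at 2×10^6 cells/mL. Aliquots were heated for 3 min across 48°C-58°C, pooled, and extracted in PBS with 0.5% NP-40 at 4°C; the supernatant after 21,000xg for 90 min was soluble protein. This was quantified by TMTpro 16plex LC-MS/MS with channel sums equalised, and thermal stability was reported relative to control samples from duplicates, on a log2 fold-change scale.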

[2] = compound: CC1=C(C=C(C=C1)NC(=O)C2=CC(=CC=C2)N(C)C)NC(=O)C3=CC=C(C=C3)O
In short: as §1

[3] = compound: CC1=CC=C(C=C1)SC2=C3C=C(SC3=CN=C2)C(=O)N
In short: as §1

[4] = compound: CC1=NC(=CC=C1)C2=C(N=C(N2)C(C)(C)C)C3=CC4=NC=CN=C4C=C3
In short: as §1

[5] = compound: CCCCN(Cc1ccc(C(=O)NO)cc1)C(=O)Nc1ccccc1 [Nexturastat A]
In short: as §1

[6] = compound: CCCS(=O)(=O)Nc1ccc(F)c(C(=O)c2c[nH]c3ncc(Cl)cc23)c1F
In short: as §1

[7] = compound: CCCc1cc(C)[nH]c(=O)c1CNC(=O)c1cc(-c2ccnc(N3CCN(C)CC3)c2)cc2c1cnn2C(C)C
In short: as §1

[8] = compound: CCN(CC)Cc1ccc2cc(COC(=O)Nc3ccc(C(=O)NO)cc3)ccc2c1 [givinostat]
In short: as §1

[9] = compound: CCN(CCCOc1ccc2c(Nc3cc(CC(=O)Nc4cccc(F)c4)[nH]n3)ncnc2c1)CCOP(=O)(O)O [barasertib]
In short: as §1

[10] = compound: CCCS(=O)(=O)Nc1ccc(F)c(C(=O)c2c[nH]c3ncc(-c4ccc(Cl)cc4)cc23)c1F [vemurafenib]
In short: as §1

Sequence of UniProt Q9Y6X9 (Q9Y6X9 whole entry, looked up): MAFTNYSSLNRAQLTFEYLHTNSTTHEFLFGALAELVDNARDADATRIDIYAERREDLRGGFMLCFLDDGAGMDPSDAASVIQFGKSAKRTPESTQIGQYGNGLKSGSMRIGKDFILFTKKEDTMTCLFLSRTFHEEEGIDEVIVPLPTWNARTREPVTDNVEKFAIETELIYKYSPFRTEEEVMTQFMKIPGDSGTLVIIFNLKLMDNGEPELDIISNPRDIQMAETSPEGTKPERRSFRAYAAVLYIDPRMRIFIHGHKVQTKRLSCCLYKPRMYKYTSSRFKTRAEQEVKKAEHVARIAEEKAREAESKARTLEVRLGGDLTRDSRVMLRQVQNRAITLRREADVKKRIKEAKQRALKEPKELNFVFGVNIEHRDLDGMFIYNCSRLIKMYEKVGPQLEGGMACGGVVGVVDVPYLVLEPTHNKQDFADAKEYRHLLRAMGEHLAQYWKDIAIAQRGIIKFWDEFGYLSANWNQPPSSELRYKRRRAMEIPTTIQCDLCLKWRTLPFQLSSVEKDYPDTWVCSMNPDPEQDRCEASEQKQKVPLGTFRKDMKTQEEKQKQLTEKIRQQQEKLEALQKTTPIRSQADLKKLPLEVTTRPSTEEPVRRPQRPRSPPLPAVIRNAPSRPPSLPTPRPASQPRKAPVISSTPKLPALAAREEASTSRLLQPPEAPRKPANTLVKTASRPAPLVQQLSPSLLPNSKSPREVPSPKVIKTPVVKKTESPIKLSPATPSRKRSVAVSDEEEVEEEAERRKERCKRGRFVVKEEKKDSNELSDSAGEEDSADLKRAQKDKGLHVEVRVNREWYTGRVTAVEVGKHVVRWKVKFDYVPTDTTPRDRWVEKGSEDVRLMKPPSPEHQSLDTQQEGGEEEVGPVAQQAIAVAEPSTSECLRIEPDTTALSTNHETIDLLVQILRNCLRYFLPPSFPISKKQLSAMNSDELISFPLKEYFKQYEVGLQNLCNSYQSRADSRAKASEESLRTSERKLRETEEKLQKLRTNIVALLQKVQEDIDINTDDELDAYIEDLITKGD
Sequence of UniProt P25208 (P25208 whole entry, looked up): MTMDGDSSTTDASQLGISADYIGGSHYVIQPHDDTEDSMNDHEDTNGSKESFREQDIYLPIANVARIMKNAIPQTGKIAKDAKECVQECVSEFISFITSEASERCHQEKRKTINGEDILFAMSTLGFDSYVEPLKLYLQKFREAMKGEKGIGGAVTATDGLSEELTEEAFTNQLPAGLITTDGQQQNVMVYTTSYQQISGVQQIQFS
Sequence of UniProt Q92686 (Q92686 whole entry, looked up): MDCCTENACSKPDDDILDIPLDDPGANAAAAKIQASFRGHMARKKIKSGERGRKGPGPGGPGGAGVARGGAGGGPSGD
Sequence of UniProt Q8WZ82 (Q8WZ82 whole entry, looked up): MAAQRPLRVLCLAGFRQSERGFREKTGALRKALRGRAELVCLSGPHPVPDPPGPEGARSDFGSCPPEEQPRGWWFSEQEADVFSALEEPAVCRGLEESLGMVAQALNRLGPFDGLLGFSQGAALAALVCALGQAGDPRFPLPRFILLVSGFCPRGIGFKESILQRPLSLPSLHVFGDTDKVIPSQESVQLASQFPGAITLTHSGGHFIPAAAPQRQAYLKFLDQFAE
Sequence of UniProt Q9UI43 (Q9UI43 whole entry, looked up): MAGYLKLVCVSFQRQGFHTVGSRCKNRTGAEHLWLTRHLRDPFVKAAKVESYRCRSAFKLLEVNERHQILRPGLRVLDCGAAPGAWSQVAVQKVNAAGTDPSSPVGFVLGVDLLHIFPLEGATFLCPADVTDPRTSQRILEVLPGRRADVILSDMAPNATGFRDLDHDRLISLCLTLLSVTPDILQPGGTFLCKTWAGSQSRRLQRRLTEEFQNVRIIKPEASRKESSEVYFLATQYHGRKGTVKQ
Sequence of UniProt B2RBV5 (B2RBV5 whole entry, looked up): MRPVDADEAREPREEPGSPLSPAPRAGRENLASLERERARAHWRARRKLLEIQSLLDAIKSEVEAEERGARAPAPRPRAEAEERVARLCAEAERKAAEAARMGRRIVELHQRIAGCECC
Sequence of UniProt Q8N5F7 (Q8N5F7 whole entry, looked up): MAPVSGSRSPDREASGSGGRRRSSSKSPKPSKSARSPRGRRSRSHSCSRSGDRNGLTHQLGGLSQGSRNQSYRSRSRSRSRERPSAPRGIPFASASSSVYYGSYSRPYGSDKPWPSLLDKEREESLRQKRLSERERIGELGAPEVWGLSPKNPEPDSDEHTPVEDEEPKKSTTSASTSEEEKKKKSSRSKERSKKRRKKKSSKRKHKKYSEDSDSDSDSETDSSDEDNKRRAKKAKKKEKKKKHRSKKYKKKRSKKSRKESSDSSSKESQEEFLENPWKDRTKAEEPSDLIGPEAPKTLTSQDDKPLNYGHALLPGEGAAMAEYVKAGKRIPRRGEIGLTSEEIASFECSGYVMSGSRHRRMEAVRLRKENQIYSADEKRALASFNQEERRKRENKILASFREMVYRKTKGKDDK
Sequence of UniProt Q9UK23 (Q9UK23 whole entry, looked up): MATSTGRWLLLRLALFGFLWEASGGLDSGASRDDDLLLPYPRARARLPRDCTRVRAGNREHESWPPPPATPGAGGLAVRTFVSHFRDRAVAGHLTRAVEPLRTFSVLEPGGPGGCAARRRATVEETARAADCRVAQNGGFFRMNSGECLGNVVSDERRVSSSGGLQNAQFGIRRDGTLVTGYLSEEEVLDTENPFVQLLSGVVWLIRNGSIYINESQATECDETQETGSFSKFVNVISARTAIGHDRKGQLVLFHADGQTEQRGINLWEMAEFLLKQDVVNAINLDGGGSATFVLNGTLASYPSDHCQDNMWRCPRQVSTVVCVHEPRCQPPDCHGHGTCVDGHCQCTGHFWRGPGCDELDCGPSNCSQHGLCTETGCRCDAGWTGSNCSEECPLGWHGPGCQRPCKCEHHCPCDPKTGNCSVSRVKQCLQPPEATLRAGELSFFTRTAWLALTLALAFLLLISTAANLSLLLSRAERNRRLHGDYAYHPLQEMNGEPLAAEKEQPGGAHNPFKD
Sequence of UniProt P40261 (P40261 whole entry, looked up): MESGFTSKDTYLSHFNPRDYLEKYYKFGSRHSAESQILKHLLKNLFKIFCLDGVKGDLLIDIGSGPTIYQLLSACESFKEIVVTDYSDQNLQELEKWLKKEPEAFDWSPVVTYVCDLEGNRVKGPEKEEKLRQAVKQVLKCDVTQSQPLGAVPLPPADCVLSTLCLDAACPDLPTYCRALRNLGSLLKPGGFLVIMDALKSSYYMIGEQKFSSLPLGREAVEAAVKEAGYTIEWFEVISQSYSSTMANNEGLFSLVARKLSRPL
Sequence of UniProt Q86VX9 (Q86VX9 whole entry, looked up): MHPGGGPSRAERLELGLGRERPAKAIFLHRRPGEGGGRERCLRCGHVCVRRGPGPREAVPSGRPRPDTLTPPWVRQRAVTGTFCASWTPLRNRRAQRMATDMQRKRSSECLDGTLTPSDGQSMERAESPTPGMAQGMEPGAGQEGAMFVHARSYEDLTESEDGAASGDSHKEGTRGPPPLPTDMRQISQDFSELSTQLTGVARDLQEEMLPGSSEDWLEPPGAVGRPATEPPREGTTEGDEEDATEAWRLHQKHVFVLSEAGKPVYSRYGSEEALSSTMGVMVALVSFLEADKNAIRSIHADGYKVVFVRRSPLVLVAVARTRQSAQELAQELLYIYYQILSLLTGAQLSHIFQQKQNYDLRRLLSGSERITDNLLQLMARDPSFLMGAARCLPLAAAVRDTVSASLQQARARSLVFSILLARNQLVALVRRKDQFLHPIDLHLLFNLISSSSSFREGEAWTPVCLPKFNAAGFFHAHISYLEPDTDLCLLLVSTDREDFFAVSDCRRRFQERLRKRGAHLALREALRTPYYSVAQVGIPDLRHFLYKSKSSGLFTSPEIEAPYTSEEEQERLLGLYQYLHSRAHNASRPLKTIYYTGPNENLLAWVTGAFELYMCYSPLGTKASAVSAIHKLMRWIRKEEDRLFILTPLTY
Sequence of UniProt Q8N573 (Q8N573 whole entry, looked up): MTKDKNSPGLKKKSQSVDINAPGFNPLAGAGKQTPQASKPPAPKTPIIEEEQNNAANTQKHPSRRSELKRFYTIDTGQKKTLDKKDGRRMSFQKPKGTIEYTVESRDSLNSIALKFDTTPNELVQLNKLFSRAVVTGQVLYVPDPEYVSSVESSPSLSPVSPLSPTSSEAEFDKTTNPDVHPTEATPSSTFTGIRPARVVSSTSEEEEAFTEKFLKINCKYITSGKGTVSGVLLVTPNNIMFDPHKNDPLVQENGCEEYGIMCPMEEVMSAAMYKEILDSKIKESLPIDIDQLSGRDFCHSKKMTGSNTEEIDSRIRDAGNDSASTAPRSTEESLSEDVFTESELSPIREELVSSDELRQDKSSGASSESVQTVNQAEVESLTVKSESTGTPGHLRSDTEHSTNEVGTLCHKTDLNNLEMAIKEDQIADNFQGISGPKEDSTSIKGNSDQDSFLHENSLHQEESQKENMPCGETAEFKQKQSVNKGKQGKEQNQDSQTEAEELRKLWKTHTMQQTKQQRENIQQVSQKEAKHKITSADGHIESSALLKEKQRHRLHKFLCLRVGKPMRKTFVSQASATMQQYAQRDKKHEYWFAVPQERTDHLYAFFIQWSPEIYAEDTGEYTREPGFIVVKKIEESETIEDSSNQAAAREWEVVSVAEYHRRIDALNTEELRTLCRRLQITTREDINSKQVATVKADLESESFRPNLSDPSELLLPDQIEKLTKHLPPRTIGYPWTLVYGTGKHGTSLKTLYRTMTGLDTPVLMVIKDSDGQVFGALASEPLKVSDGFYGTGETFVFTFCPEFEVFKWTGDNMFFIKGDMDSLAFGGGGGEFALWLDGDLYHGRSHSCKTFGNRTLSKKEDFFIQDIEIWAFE
Sequence of UniProt P53370 (P53370 whole entry, looked up): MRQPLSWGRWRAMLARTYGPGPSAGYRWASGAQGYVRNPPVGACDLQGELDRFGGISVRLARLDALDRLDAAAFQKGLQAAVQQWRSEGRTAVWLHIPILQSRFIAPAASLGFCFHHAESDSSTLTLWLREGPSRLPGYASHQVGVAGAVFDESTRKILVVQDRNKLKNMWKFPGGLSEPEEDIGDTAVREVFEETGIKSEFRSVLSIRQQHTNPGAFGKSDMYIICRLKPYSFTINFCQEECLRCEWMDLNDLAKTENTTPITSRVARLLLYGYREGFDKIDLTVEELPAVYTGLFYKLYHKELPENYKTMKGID

Row | Target | log2 fold change [1] | log2 fold change [2] | log2 fold change [3] | log2 fold change [4] | log2 fold change [5] | log2 fold change [6] | log2 fold change [7] | log2 fold change [8] | log2 fold change [9] | log2 fold change [10]
1 | MON1A (UniProt Q86VX9) | 0.055 | 0.004 | -0.061 | 0.061 | 0.015 | -0.011 | 0.009 | 0.008 | 0.065 | 
2 | NMD3 (UniProt Q96D46) | 0.03 | -0.061 | -0.009 | 0.067 | -0.079 | 0.03 | -0.004 | -0.024 | 0.015 | 0.077
3 | ORC5 (UniProt O43913) | -0.193 | -0.089 | 0 | -0.038 |  | 0.058 | 0.058 | -0.009 | 0.025 | 0.058
4 | NFYB (UniProt P25208) | -0.012 | -0.118 | -0.023 | 0.025 |  | 0.025 | 0.044 | -0.012 | 0.049 | 0.026
5 | NME7 (UniProt Q9Y5B8) | -0.008 | -0.089 | -0.021 | 0.059 | 0.024 | 0.081 | -0.06 | -0.202 | 0.042 | -0.037
6 | MRPS10 (UniProt P82664) | 0.018 | 0 | 0 | -0.03 | 0.097 | 0.006 | -0.046 | 0.063 | -0.051 | -0.002
7 | NDFIP1 (UniProt Q9BT67) | -0.366 | -0.125 |  | -0.1 | 0.048 |  | -0.15 | -0.046 | -0.011 | 0.268
8 | MTFR1L (UniProt Q9H019) | 0.082 | -0.006 | 0.008 | -0.122 | -0.027 | 0.116 |  | 0.031 | -0.026 | 0.048
9 | NUCKS1 (UniProt Q9H1E3) | -0.036 | 0.065 | -0.014 | 0.044 | -0.061 | -0.061 | -0.076 | -0.004 | 0.008 | 0.017
10 | NCBP2AS2 (UniProt Q69YL0) | 0.069 | 0.017 | 0.162 |  |  | 0.037 | -0.096 | -0.146 | 0.072 | -0.039
11 | MRFAP1 (UniProt Q9Y605) | -0.073 | -0.011 | 0.101 | -0.045 |  | 0.046 | 0.009 | 0.017 | 0.036 | -0.148
12 | MTHFS (UniProt P49914) | 0.047 | -0.054 | -0.01 | 0.047 | -0.005 | 0.01 | -0.041 | -0.063 | 0.009 | -0.017
13 | NDUFS7 (UniProt O75251) | 0.008 | 0.004 | 0.017 | 0.025 | -0.019 | 0.028 | -0.039 | 0.113 | 0.016 | -0.025
14 | NASP isoform 2 (UniProt P49321) |  |  |  |  |  |  | 1.06 |  |  | 
15 | MMADHC (UniProt Q9H3L0) |  | 0.001 | -0.078 | -0.078 |  | -0.057 | 0.108 | 0.04 | 0.029 | 0.067
16 | NPC1L1 (UniProt Q9UHC9) | -0.014 |  | 0.152 | 0.02 |  | -0.109 | 0.012 |  | -0.037 | -0.213
17 | NAP1L1 (UniProt B7Z9C2) |  |  |  | 0.14 |  |  | -0.109 | -0.053 | -0.002 | -0.304
18 | NMU (UniProt P48645) |  | -0.052 | 0.09 | 0.411 (active) | 0.283 | -0.127 |  | 0.001 | 0.002 | 0.067
19 | MSANTD2 (UniProt Q6P1R3) | -0.024 |  |  |  | 0.239 |  |  |  |  | -0.062
20 | NA, A0A494C071 |  |  |  | 0.011 | -0.081 |  | -0.159 |  | 0.043 | -0.142
21 | OSBPL2 (UniProt Q9H1P3) |  |  | -0.203 |  |  | 0 | -0.264 |  |  | 
22 | NEU3 isoform 2 (UniProt Q9UQ49) | 0.022 |  | -0.112 |  |  | 0.133 |  | 0.189 |  | 
23 | MLST8 (UniProt Q9BVC4) | 0.118 |  | 0.094 | -0.079 | 0.001 | 0.031 | -0.035 | -0.058 | 0.038 | 0.009
24 | NA, A0A1W2PSA9 |  | 0.108 |  |  |  |  |  |  |  | 
25 | NDUFA7 (UniProt M0R0N0) | -0.011 |  |  |  |  |  |  | 0.104 | 0.052 | -0.195
26 | NOLC1 isoform 3 (UniProt Q14978) |  |  |  |  |  |  |  | -0.02 |  | 
27 | MLH1 (UniProt P40692) |  |  | 0.023 |  | -0.014 | 0.276 | 0.584 (active) |  | 0.11 | 

Row | Target | log2 fold change [1] | log2 fold change [2] | log2 fold change [3] | log2 fold change [4] | log2 fold change [5] | log2 fold change [6] | log2 fold change [7] | log2 fold change [8] | log2 fold change [9] | log2 fold change [10]
28 | MYO19 (UniProt Q96H55) |  | 0.069 | 0.091 | -0.054 | 0.382 | 0.554 (active) |  | 0.143 | 0.039 | -0.082
29 | NUDT6 (UniProt P53370) |  | 0.049 | 0.064 | 0.075 | -0.119 | -0.037 | -0.092 | -0.027 |  | 0.002
30 | NAGPA (UniProt Q9UK23) | -0.028 |  | -0.004 | 0.054 | -0.131 | -0.067 | -0.066 | 0.002 | -0.133 | 
31 | MOB2 isoform 3 (UniProt Q70IA6) |  | -0.039 | 0.081 |  | -0.149 | 0.018 | 0.163 | 0.061 | -0.121 | 
32 | OGFOD2 (UniProt Q6N063) |  | -0.007 |  | -0.091 | 0.117 |  | 0.037 | -0.041 | 0.059 | 0.001
33 | OVCA2 (UniProt Q8WZ82) |  | -0.132 | 0.013 | 0.086 |  | -0.048 | -0.305 |  | 0.06 | 
34 | MT-ND2 (UniProt P03891) |  | 0.109 | -0.047 | 0.062 |  | 0.198 | -0.123 | 0.006 | 0.079 | 0.065
35 | NKAP (UniProt Q8N5F7) |  | 0.233 | 0.017 | 0.052 | 0.042 | 0.046 | 0.15 | 0.044 | -0.165 | 0.073
36 | NDUFB1 (UniProt O75438) | -0.087 |  | -0.08 | 0.067 | 0.027 | 0.065 | 0.025 | -0.015 | -0.009 | -0.001
37 | MORC2 (UniProt Q9Y6X9) |  |  | -0.059 | 0.047 | -0.046 | 0.208 | 0.231 | 0.026 | -0.002 | 
38 | MRM2 (UniProt Q9UI43) |  |  | 0.046 |  |  | -0.078 |  | 0.001 |  | 0.047
39 | OXR1 isoform 2 (UniProt Q8N573) |  | -0.007 | 0.008 | -0.071 | 0 | 0.027 |  |  |  | 0.126
40 | NA (UniProt J3KR12) |  | 0.018 |  | 0.073 | -0.283 |  | -0.046 |  | 0 | 
41 | MOB3B (UniProt Q86TA1) |  |  | -0.147 | -0.033 |  | -0.272 | 0.039 | 0.174 | 0.018 | 0.137
42 | MYH16 (UniProt Q9H6N6) | 0.484 |  | 0.143 | 0.724 (active) |  | 0.216 | 0.12 | -0.072 | -0.069 | 0.155
43 | NNMT (UniProt P40261) | 0.038 |  | 0.012 | 0.039 | -0.082 | -0.001 | -0.093 | -0.076 | -0.04 | 0.011
44 | NKTR (UniProt P30414) |  |  | -0.041 |  |  | -0.4 | -0.045 | 0.532 | 0.042 | 
45 | NOS1AP (UniProt O75052) |  | -0.016 | 0.08 |  | -0.058 | -0.161 | 0.101 | -0.117 | 0.046 | -0.335
46 | MITF (UniProt O75030) | 0.005 |  |  | 0.107 |  |  | -0.281 | -0.002 |  | 0.016
47 | NELFCD (UniProt Q8IXH7) |  |  | 0.02 | 0.18 | 0.094 | 0.051 |  | 0.167 | 0 | 0.15
48 | NA (UniProt B2RBV5) | -0.022 |  | -0.245 |  | 0.292 | 0.005 | 0.021 |  | 0.002 | 
49 | NIPSNAP2 (UniProt C9J7B1) | 0.067 |  |  |  |  |  | -0.182 |  | 0.01 | 
50 | NIPSNAP3B (UniProt Q9BS92) | -0.133 |  | 0.049 | 0.023 |  | 0.016 | -0.001 | -0.088 | 0.016 | 0.065
51 | NRGN (UniProt Q92686) |  | -0.168 | 0.087 | -0.171 | 0.143 | 0.032 |  | -0.034 | -0.14 | 
52 | MXRA7 isoform 3 (UniProt P84157) |  | 0.178 | -0.174 |  |  | 0.193 |  |  |  | 
53 | OAF (UniProt Q86UD1) | -0.005 | -0.119 |  |  |  |  | -0.346 | -0.071 |  | 
